Among the test systems are T-47D breast; BT-549 breast; MDA-MB-435 melanoma; SW-620 colon; MCF7 breast; HCT-116 colon; HCC-2998 colon; KM12 colon.
Common to all, as to experiment: NCI-60 one-dose screen, 48 h (100 = growth as untreated, 0 = no growth, -100 = all killed)
What all share (settings): 10 µM unless noted

About 83,000 compounds went through this panel and 20% of them were active in at least one assay; those are over-represented in the sample as a whole.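 Compound tested at a single concentration for 48 hours in 96-well plates; a percent growth value below 10 was scored as active.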 A number with no mark means an inactive call. Activity calls are given as the source filed them.

Regarding `Cc1nn(-c2cc(=O)[nH]c3ccccc23)c(N)c1C#N`, the growth was 104% in the test on T-47D breast; 110% with BT-549 breast; 106% in the test on MDA-MB-435 melanoma; 103% in the test on SW-620 colon; 97.5% with MCF7 breast; 107% with HCT-116 colon. For the same compound, the growth with HCC-2998 colon is 115%; in the test with KM12 colon, 101%.

As to `COC(=O)c1cccc(NC(=O)c2ccc(-c3cccc(N)c3)o2)c1`, the growth in the test on T-47D breast is 88.1%; with BT-549 breast it was 93.5%; in the test with MDA-MB-435 melanoma, 98.8%; in the test with SW-620 colon, 104%; in the test on MCF7 breast it was 92.4%; in the test on HCT-116 colon, 108%. For the same compound, the figures for the growth in the test with HCC-2998 colon and in the test on KM12 colon were 101% and 98%, respectively.

Take `Cc1ccc(NC(=O)C2CCC(CN3CCN(C)CC3)CC2)cc1Nc1nccc(-c2cccnc2)n1` (configuration not stated): the growth was 86.2% in the test on T-47D breast; 103% in the test on BT-549 breast; 93.5% with MDA-MB-435 melanoma; 98.4% with SW-620 colon; 83.8% in the test with MCF7 breast; 101% in the test on HCT-116 colon. The growth in the test with HCC-2998 colon was 106%; with KM12 colon, 97.3%.

Take `COc1cccc(/C=C2\SC(=Nc3ccc(NC(C)=O)cc3)NC2=O)c1OC`: the growth in the test on T-47D breast is 89.2%; in the test with BT-549 breast it was 97.8%; with MDA-MB-435 melanoma, 52.1%; in the test on SW-620 colon, 92%; in the test with MCF7 breast, 92.6%; with HCT-116 colon, 98%. The figures for the growth in the test on HCC-2998 colon and in the test with KM12 colon were 101% and 89.4%, respectively.

With `O=C1c2ccccc2C(=O)c2c1ccc1[nH]c(-c3cccs3)nc21`, the growth with T-47D breast is 56.1%; with BT-549 breast it was 65.5%; with MDA-MB-435 melanoma, 101%; in the test with SW-620 colon, 90.7%; in the test on MCF7 breast, 66.4%; with HCT-116 colon it was 70.5%. The growth in the test with HCC-2998 colon was 99.3%; with KM12 colon, 70.5%.

Regarding `CC(C)(C)c1cc(C(C)(C)C)cc(S(=O)(=O)Nc2cc3ccccc3cc2C(=O)NCCN)c1`, the growth is 5.06% (active) in the test on T-47D breast; 101% with BT-549 breast; 0.859% (active) in the test with MDA-MB-435 melanoma; -78% (active) in the test with SW-620 colon; -10.6% (active) with MCF7 breast; 11.9% in the test on HCT-116 colon. The growth is -38.6% (active) in the test with HCC-2998 colon and -33.4% (active) in the test on KM12 colon.

`N#Cc1nnn(-c2ccc(S(N)(=O)=O)cc2)c1NCC(=O)c1ccccc1`: the growth with T-47D breast is 95.4%; in the test on BT-549 breast it was 98%; with MDA-MB-435 melanoma it was 91.8%; in the test on SW-620 colon it was 97.2%; with MCF7 breast, 93.3%; in the test with HCT-116 colon, 95%. The values for the growth with HCC-2998 colon and in the test on KM12 colon were 112% and 99.4%, respectively.

For the compound `Nc1ccc(-c2cc3c(Nc4ccc(Oc5cccc(C(F)(F)F)c5)c(Cl)c4)ncnc3s2)cc1`, the growth with T-47D breast is 43.8%; in the test with BT-549 breast, 73%; in the test on MDA-MB-435 melanoma it was 70.3%; with SW-620 colon it was 101%; in the test with MCF7 breast, 34.7%; in the test on HCT-116 colon it was 67.9%. For the same compound, the growth with HCC-2998 colon was 69%; in the test with KM12 colon, 44.5%.

Take `O=C(CN1C(=O)/C(=C/c2ccc(Cl)cc2)SC1=S)NCCCN1CCOCC1`: the growth was 84.3% with T-47D breast; 102% in the test on BT-549 breast; 102% with MDA-MB-435 melanoma; 102% in the test with SW-620 colon; 92.8% in the test on MCF7 breast; 102% in the test on HCT-116 colon. Besides, the values for the growth with HCC-2998 colon and with KM12 colon were 102% and 104%, respectively.

Consider `C#Cc1cccc(NC(=O)c2ccccc2NC(=O)C=C)c1`, for which the growth in the test on T-47D breast is 76.6% [8.25 µM]; with BT-549 breast, 102% [8.25 µM]; in the test on MDA-MB-435 melanoma it was 103% [8.25 µM]; in the test on SW-620 colon it was 109% [8.25 µM]; with MCF7 breast it was 82.4% [8.25 µM]; with HCT-116 colon, 102% [8.25 µM]. The growth with HCC-2998 colon is 104% [8.25 µM]; in the test with KM12 colon it was 97.8% [8.25 µM].

Regarding `CN(C)c1ccc(NC(=O)c2ccc(/C=C/C(=O)c3ncc[nH]3)cc2)cc1`, the growth with T-47D breast is 46.6%; in the test with BT-549 breast it was 63.1%; in the test on MDA-MB-435 melanoma, 51.7%; with SW-620 colon, 21.1%; in the test with MCF7 breast it was 12.1%; with HCT-116 colon, 46.4%. The growth in the test on HCC-2998 colon was 87.9%; in the test on KM12 colon, 10.2%.

Turning to `CN(C)[C@@H]1C(=O)C(C(=O)NCc2nc3[nH]cnc(=S)c3[nH]2)=C(O)[C@@]2(O)C(=O)C3=C(O)c4c(O)cccc4[C@@](C)(O)[C@H]3C[C@@H]12`, the growth is 40.4% with T-47D breast; 54% with BT-549 breast; 33.8% with MDA-MB-435 melanoma; 73.8% with SW-620 colon; 16.6% with MCF7 breast; 33.8% in the test with HCT-116 colon. Also, the growth is 16.3% with HCC-2998 colon and 68.5% in the test with KM12 colon.

In the case of `COc1ccc(S(=O)(=O)N2CCN(C)CC2)cc1NC(=O)c1[nH]c(C)c2c1CCCCC2=O`, the growth in the test on T-47D breast is 44.1%; in the test with BT-549 breast, 90.4%; with MDA-MB-435 melanoma it was 42.1%; with SW-620 colon, 70.7%; in the test with MCF7 breast, 30%; with HCT-116 colon, 53.5%. Also, the results for the growth with HCC-2998 colon and in the test on KM12 colon were 64.4% and 64.7%, respectively.

For the compound `O=C(COc1cccc(/C=C2\COc3ccccc3C2=O)c1)Nc1nccs1`, the growth with T-47D breast is 54.7%; in the test on BT-549 breast it was -79.6% (active); in the test on MDA-MB-435 melanoma, 53.5%; in the test on SW-620 colon, -40.7% (active); with MCF7 breast it was -12.5% (active); in the test on HCT-116 colon, -100% (active). Moreover, the growth with HCC-2998 colon is -85.6% (active); with KM12 colon it was -44.6% (active).
